This is an account of results in PubChem BioAssay (NCATS).

For one test, the system named is CRL-7250. Nature of the test: Cytotoxic Profiling of Annotated Libraries Using Quantitative High-Throughput Screening (AID 1296008). For max response: % is set by controls: 0 for no effect and ±100 for the full control effect. Note: potency is the fitted concentration of half-maximal effect. To be noted: Five cell lines viability, CellTiter-Glo ATP luminescence, 48-72 h; max response: hits give low values. In a few lines:
(§1)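 Compounds were pin-transferred onto cells and incubated 48 or 72 hr at 37 degree Celsius, 95% humidity. CellTiter-Glo was added, plates sat 10 min at room temperature, then ATP-coupled luminescence was imaged as the viability read-out.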

Another test has as its system KB-3-1. The description is as above. To be noted: Five cell lines viability, CellTiter-Glo ATP luminescence, 48-72 h; max response: hits give low values. Put shortly:
as §1

The next test deals with NIH3T3. The description is as above. To be noted: Five cell lines viability, CellTiter-Glo ATP luminescence, 48-72 h; max response: hits give low values. Put shortly:
as §1

The subject of another test is HEK293. The description is as above. Particulars: Five cell lines viability, CellTiter-Glo ATP luminescence, 48-72 h; max response: hits give low values. Put shortly: as §1
In test [1] the test system is HaCat. The description is as above. Particulars: Five cell lines viability, CellTiter-Glo ATP luminescence, 48-72 h; max response: hits give low values. Put shortly: as §1
Test [2] relates to HACAT. Nature of the test: qHTS assay to identify novel small-molecules to repurpose for Merkel cell carcinoma treatment (AID 1296009). To be noted: MCC and control cell lines, CellTiter-Glo viability, 72 h; at 44.8 µM (top of the series) unless noted. In a few lines:
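Cells exposed to NPC (8-point) and MIPE (11-point) compound dilutions for 72 hr at 37 degree celsius; viability read by CellTiter-Glo luminescence, normalized to no-cell and DMSO in-plate controls.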

Molecules are shown by their SMILES. Where “and” joins values, the source holds several entries; their conditions need not be identical. Identical values can stand only once. Inconclusive results are not listed. Unmarked numbers belong to inactive results. Calls of active or inactive are those of the source. Calls come from the whole dose curve; as a rule, active = well fitted inhibition curve with a large enough effect; inconclusive = small, poorly fitted or top-dose-only effect; inactive = flat fitted curve, though single readings scatter.
Note: nearly all actives have a fitted effect of over 60% in size.

In the case of `CN1N=C(N)c2cn([C@@H]3O[C@H](COP(=O)(O)O)[C@@H](O)[C@@H]3O)c3ncnc1c23`, the Potency in the test on CRL-7250 was 1.32 µM (active); in the test on KB-3-1, 3.72 µM (active); in the test on NIH3T3, 0.418 µM (active).

As for `O=S(=O)(NCCNCC=Cc1ccc(Br)cc1)c1cccc2cnccc12`, the Potency in the test on HEK293 was 7.43 µM (active). The max response in the test on HaCat [1] was -0.249%; with NIH3T3 it was -13.9%.

Consider `CNC(=O)c1cc(Oc2ccc(NC(=O)Nc3ccc(Cl)c(C(F)(F)F)c3)c(F)c2)ccn1`, for which, in the test with HEK293, the Potency is 7.43 µM (active). In addition, the call in the test on HaCat [1] and in the test with HACAT [2] was inactive. In addition, the max response in the test on KB-3-1 is 1.15%; in the test with NIH3T3, -27%.

As to `Oc1cc(O)cc(C=Cc2ccc(O)c(O)c2)c1`, the molecule was classed as inactive with HEK293. Also, the results for the max response with HaCat [1], in the test on KB-3-1 and with NIH3T3 were -2.98%, -8.49% and 3.17%, respectively.

Regarding `OC(c1cc(C(F)(F)F)nc2c(C(F)(F)F)cccc12)C1CCCCN1` (stereo unspecified), the molecule was classed as inactive with HaCat [1] and in the test on HACAT [2].

For `CON(C)C(=O)N1N=C(c2cc(F)ccc2F)S[C@]1(CCCN)c1ccccc1`, the figures for the max response in the test with HaCat [1] and in the test on NIH3T3 were -26.8% and -18.9%, respectively. The Potency in the test on KB-3-1 was 0.0008 µM (active).

For the molecule `COc1ccc2nc3cc(Cl)ccc3c(Nc3cc(CN4CCCC4)c(O)c(CN4CCCC4)c3)c2n1`, the call in the test with HaCat [1] and in the test with HACAT [2] was inactive. Besides, the max response in the test on NIH3T3 was -1.17%.

Consider `Cc1ccccc1C(=O)c1ccc(Nc2ccc(Br)cc2N)cc1Cl`, for which the max response was -2.01% in the test on HaCat [1] and -21.7% in the test with NIH3T3.

As for `O=C1CN2Cc3c(ccc(Cl)c3Cl)N=C2N1`, the max response with HaCat [1] is -28.5%.

As for `Cc1ccc(NC(=O)c2cccc(N(C)C)c2)cc1NC(=O)c1ccc(O)cc1`, the call in the test on HaCat [1] and in the test on HACAT [2] was inactive. Further, the max response in the test with KB-3-1 is 5.76%; in the test on NIH3T3, 3.99%.

Take `CC(C)C[C@H](NC(=O)c1cc2ccccc2s1)C(=O)N1CCN(C(=O)[C@H](CO)NS(=O)(=O)c2ccc(Cl)cc2Cl)CC1`: the max response with HaCat [1] was -15.5%; in the test with NIH3T3, -5.73%.

With `O=C(Nc1ccc(OC(F)(F)F)cc1)c1sccc1NCc1ccnc2ccccc12`, in the test with HEK293, the Potency is 8.33 µM (active) and 20.6 µM (active). Further, the outcome with HaCat [1] and in the test with HACAT [2] was inactive.

`OCCn1cc(-c2ccc3c(c2)CCC3=NO)c(-c2ccncc2)n1`: the figures for the max response in the test on HaCat [1], with KB-3-1 and in the test with NIH3T3 were 1.64%, -5.13% and -8.29%, respectively.

Take `COc1ccc2cc1Oc1ccc(cc1)C[C@H]1c3cc(c(OC)cc3CCN1C)Oc1c(OC)c(OC)cc3c1[C@H](C2)N(C)CC3`: the max response in the test with NIH3T3 was -30.2%.

On to `CC1=C[C@@H]2[C@@H]([C@@H](O)C[C@@]3(C)[C@H]2C[C@@H](C)[C@]3(O)C(=O)CO)[C@@]2(C)Cc3cnn(-c4ccccc4)c3C=C12`, for which the Potency was 10.3 µM (active) in the test with HEK293, 20.6 µM (active) with HaCat [1] and 14.6 µM (active) in the test on NIH3T3.

As to `CC(C)(F)C[C@H](N[C@@H](c1ccc(-c2ccc(S(C)(=O)=O)cc2)cc1)C(F)(F)F)C(=O)NC1(C#N)CC1`, the outcome in the test with HaCat [1] and with HACAT [2] was inactive. For the same molecule, the max response in the test with KB-3-1 is 7.07%; in the test with NIH3T3, -18%.

Take `CCC[C@H](Nc1nc(-c2ccc(NC(=O)NCC)c(OC)c2)ncc1C)c1cccnc1`: the max response is -101% with HEK293 and -76.8% in the test with NIH3T3. For the same molecule, the Potency in the test with KB-3-1 is 0.0047 µM (active).

`O=C(C=Cc1ccc(O)cc1)c1ccc(O)cc1O`: the result in the test with HaCat [1] and with HACAT [2] was inactive. Besides, in the test on NIH3T3, the max response is -8.95%.

In the case of `Cc1ccc(NC(=O)Nc2cc(C(F)(F)F)ccc2F)cc1Nc1ccc2c(c1)NC(=O)C2=Cc1ccc[nH]1`, the figures for the Potency in the test with HEK293, in the test with KB-3-1 and in the test on NIH3T3 were 11.8 µM (active), 9.35 µM (active) and 16.6 µM (active), respectively.

For the molecule `COc1ccc(-c2oc3c(CC=C(C)C)c(O)cc(O)c3c(=O)c2O)cc1`, the call in the test on HaCat [1], in the test with NIH3T3 and in the test on HACAT [2] was inactive. The max response in the test with KB-3-1 was 6.49%.

As for `CCN(CC)CCCCNc1nc2cc(Cl)c(Cl)cc2nc1-c1ccc(-c2cccs2)s1`, the Potency with HEK293 was 29.6 µM (active); in the test on KB-3-1, 13.2 µM (active).

`CC[C@H](C)n1cc(C)c2c(C(=O)NCc3c(C)cc(C)[nH]c3=O)cc(-c3ccc(N4CCNCC4)nc3)cc21`: the result in the test with HaCat [1], in the test on NIH3T3 and in the test on HACAT [2] was inactive.

For `CN[C@@H]1CN(c2ccc3c(=O)c(C(=O)O)cn(-c4nccs4)c3n2)C[C@@H]1OC`, the Potency with HaCat [1] is 6.45 µM (active); in the test on NIH3T3, 0.512 µM (active).

For the molecule `CCCCc1ccc(NS(=O)(=O)c2ccc(C)c(C(=O)N3CCN(c4cccc(C)c4C)CC3)c2)cc1`, the max response with HaCat [1] was -17%.

Consider `C[C@@H]1[C@H](C)CC[C@]2(C(=O)O)CC[C@]3(C)C(=CC[C@@H]4[C@@]5(C)CC[C@H](O)C(C)(C)[C@H]5CC[C@]43C)[C@@H]12`, for which the outcome in the test on HACAT [2] is “inactive [at 92 µM]”.

Take `CN1C(=O)C[C@H](C(=O)N[C@@H](Cc2cnc[nH]2)C(=O)N2CCC[C@@H]2C(N)=O)NC1=O`: the max response with HaCat [1] is -3.47%. Moreover, the outcome in the test with KB-3-1 and in the test on NIH3T3 was inactive.
